High-throughput results deposited in PubChem BioAssay by National Center for Advancing Translational Sciences (NCATS).
Sampled rows, rich in hits. Any-hit rate of the full collection: about 3%.
FBPA coupling cs – coupling enzyme interference in Giardia aldolase counter-screen; coupling enzyme system counterscreen, AmpLite Red fluorescence; activity change, negative = inhibition, % at 58.2 µM, hits read low; 290,000 tested, 0.67% active; in the data active = activity change below about -30%
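Counterscreen of the coupled detection system alone, without aldolase: glyceraldehyde-3-phosphate coupling enzymes plus AmpLite Red readout. Compounds at 57.5 uM final, 10 min RT preincubation, 20 min RT reaction, fluorescence 525/598 nm.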
Tau fibril FP – inhibitors of human tau fibril formation; P10636; K18 P301L tau heparin fibrillization, Alexa594 FP, 6 h; Potency, µM (highest dose often 57.7 µM), inactives show at the top dose activity, negative = inhibition, hits mostly inhibitors; 280,000 tested, 0.39% active; AID 1468; note: potency is the fitted concentration of half-maximal effect; nearly all actives have a fitted effect of over 55% in size
Target sequence (P10636 561-689 P618L limits assumed): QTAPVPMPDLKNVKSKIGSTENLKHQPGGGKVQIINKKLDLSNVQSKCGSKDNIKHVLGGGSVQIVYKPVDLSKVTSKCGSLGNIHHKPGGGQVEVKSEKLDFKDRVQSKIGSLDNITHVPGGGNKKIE
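K18 P301L tau (15 uM unlabeled/0.24 uM Alexa 594-labeled, final) + compound + heparin 20 uM final; 100 mM NaOAc pH 7; 6 hr 37 C; ThT 30 uM final added, 1 hr RT; FP ex 555/em 632 nm.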
KDM4E inh – JMJD2E (human) inhibition | Potency, µM (top dose mostly 57.1 µM), for inactives: at the top dose activity change, negative = inhibition, hits mostly inhibitors | 230,000 tested, 1.6% active | JMJD2E catalytic domain, FDH-coupled NADH fluorescence (FDH is formaldehyde dehydrogenase) | B2RXH2 | AID 2147; active = well fitted inhibition curve with a large enough effect, not every such curve was filed as active; inconclusive = small, poorly fitted or top-dose-only effect, or another doubt; inactive = no such curve, though single readings can be large or run the other way;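 note: potency is the fitted concentration of half-maximal effect; 0% = wells with enzyme and -100% = buffer wells without enzyme; nearly all actives have a fitted effect of over 50% in size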
Target sequence (B2RXH2 1-337 limits assumed): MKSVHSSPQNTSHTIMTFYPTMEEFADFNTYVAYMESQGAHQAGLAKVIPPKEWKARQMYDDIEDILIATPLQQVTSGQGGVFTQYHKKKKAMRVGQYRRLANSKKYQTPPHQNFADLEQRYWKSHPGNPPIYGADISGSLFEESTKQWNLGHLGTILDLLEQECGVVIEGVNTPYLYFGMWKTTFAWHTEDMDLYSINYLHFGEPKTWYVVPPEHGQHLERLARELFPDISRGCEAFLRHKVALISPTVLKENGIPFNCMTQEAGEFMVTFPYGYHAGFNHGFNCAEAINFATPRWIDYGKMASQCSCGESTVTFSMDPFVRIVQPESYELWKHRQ
Tau fibril ThT – tau fibrillization inhibition (ThT binding); recombinant tau K18 P301L, heparin-induced fibrillization, ThT fluorescence; Potency, µM (doses to about 57.4 µM), inactives show at the highest dose activity, negative = inhibition, usual class: inhibitors; 270,000 tested, 2.1% active; note: potency is the fitted concentration of half-maximal effect; nearly all actives have a fitted effect of over 55% in size
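In this qHTS, human K18 P301L tau is incubated with compound and heparin for 6 hr at 37 C, and Thioflavin T fluorescence then reports fibril load.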
Tau fluor cs – counter-screen for tau fibril formation inhibitors; Potency, µM (top dose mostly 57.7 µM), without a hit: top-dose activity change, negative = decrease; AID 1463; tau K18 P301L Alexa594 fluorescence, heparin fibrillization; 280,000 tested, 0.93% active; note: potency is the fitted concentration of half-maximal effect; nearly all actives have a fitted effect of over 55% in size
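Human tau K18 P301L (15 uM unlabeled, 0.24 uM Alexa 594-labeled) in 100 mM sodium acetate pH 7 with 20 uM heparin, 6 hr at 37 C. ThT 30 uM added, 1 hr ambient; Alexa 594 FP and total fluorescence read at 555/632 nm.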
* = called active by the depositor; ? = inconclusive; nt = no result given; ! = not active in a repeat; [ ] = dose if it differs, or a comment. Unless noted, calls come from the whole dose curve; as a rule, active = well fitted curve in the direction sought with a large enough effect; inconclusive = small, poorly fitted or top-dose-only effect, or another doubt; inactive = no such curve, though single readings can be large; an effect the other way counts as inactive or inconclusive. Unless noted, % is set by controls: 0 for no effect and ±100 for the full control effect.

SMILES	FBPA coupling cs	Tau fibril FP	KDM4E inh	Tau fibril ThT	Tau fluor cs
CCN(C(=O)c1cc(S(=O)(=O)N2CCc3ccccc32)cn1C)c1cccc(C)c1	nt	0%	nt	-4%	-19%
Cc1cccc[n+]1C1C(c2ccccc2)C(C#N)=C(C(=C=[N-])C#N)NC1(O)C1CC1 (configuration not stated)	-4	?	?	18µM*	?
Oc1ccc2ccccc2c1N=Nc1ccccc1F	-23	0%	?	16µM*	?
Cc1cc(C)c(S(=O)(=O)Nc2ccc(O)cc2)cc1C	-1	4%	2%	-9%	-16%
Cc1ccccc1Cn1c(SCc2ccc(C(=O)NC(C)c3ccccc3)cc2)nc2ccncc21 (configuration not stated)	nt	-2%	nt	4%	-19%
COc1ncc2nc(-c3cccs3)c(=O)n(C)c2n1	0	nt	nt	nt	nt
O=C(O)CCC/C=C\C[C@@H]1[C@@H](CC[C@@H](O)CCc2ccccc2)[C@H](O)C[C@@H]1O	-2	nt	nt	nt	nt
COc1ccc(-c2nc(SCC(=O)NC3CCCC3)c(-c3ccccc3)[nH]2)cc1OC	nt	?	nt	?	14µM*[quencher]
Cc1ccc2scc(N3CCc4ccccc4C3)c(=O)c2c1	nt	?	nt	7.1µM*	?
CCCCN1CCC2C=CCC(C(=O)O)C2C1=O (configuration not stated)	0	nt	nt	nt	nt
Cc1nn(C)c2c1c(-c1ccccc1)cc(=O)n2Cc1ccccc1Cl	nt	1%	nt	-11%	-1%
CCc1noc(-c2ccc(N3CCC(C)CC3)c([N+](=O)[O-])c2)n1	nt	-8%	nt	0%	-24%
O=C1CC(N2CCOCC2)=NN1c1ccc([N+](=O)[O-])cc1	-7	2%	?	7.1µM*	?
C=CC[C@@H]1C=C[C@@H](O/N=C\[C@@H](NS(=O)(=O)c2ccc(C)cc2)[C@H](C)/C=C\CC(=O)OC)[C@@H](CO)O1	3	-7%[11.6 µM]	nt	-1%[11.5 µM]	-3%[11.6 µM]
S=c1[nH]c2cc3ccccc3cc2[nH]1	-53*!	-11%	?	?	-21%
CCOc1c(Cl)cc(CNc2ccc3[nH]c(=O)[nH]c3c2)cc1OC	nt	-11%	nt	?	?
Cc1cc(=O)oc2cc(OCC(=O)N/N=C/c3cc([N+](=O)[O-])ccc3O)ccc12	5	-7%	?	3.5µM*	-19%
COC(OC)[C@@H](C)[C@H](OC)[C@@H](C)[C@H](OC)c1ccccc1	7	4%[11.6 µM]	nt	-3%[11.5 µM]	3%[11.6 µM]
CC1C/C(=C\c2cccnc2)C(=O)/C(=C/c2cccnc2)C1 (configuration not stated)	1	?	3%	7.1µM*	-16%
CCC(C)S(=O)(=O)c1oc(-c2cccs2)nc1S(=O)(=O)c1ccccc1 (configuration not stated)	nt	-16%	nt	9%	-12%
CC(=O)C1=C(O)C(=O)N(CCCN2CCOCC2)C1c1ccccc1[N+](=O)[O-] (configuration not stated)	-21	?	?	25µM*	?
Cc1nnc(SCc2cc(=O)n3c(C)cccc3n2)s1	nt	-2%	nt	-4%	-2%
COc1cccc(C(=O)/C(C#N)=N/Nc2cccc(-c3ccnc(C)n3)c2)c1	6	-2%	-1%	5µM*	?
CC1CCC(O)C/C1=C\C=C1/CCCC2(C)C1CCC2C(C)/C=C/C(C)C(C)C (configuration not stated)	-1	nt	nt	nt	nt
O=C(O)C(C(=O)/C=C/c1ccco1)=C1SCCS1	3	?	-23%	16µM*	-16%
SMILES	FBPA coupling cs	Tau fibril FP	KDM4E inh	Tau fibril ThT	Tau fluor cs
C#CC(C)OC(=O)c1nnc2c3ccccc3n(COC)c2n1 (configuration not stated)	0	-9%[11.6 µM]	nt	-7%[11.5 µM]	-10%[11.6 µM]
Oc1ccc(N=Nc2ccc3c(c2)OCCO3)c2cccnc12	1	?	?	2µM*	?
COc1cccc(CNS(=O)(=O)c2ccc3[nH]c4c(c3c2)CCCCC4)c1	nt	?	nt	-9%	13µM*[quencher]
Cc1ccc(C2CC(=O)N3CN(Cc4ccco4)CSC3=C2C#N)cc1 (configuration not stated)	-21	?	-26%	25µM*	-10%
Cc1ccccc1OCCSc1nc2ccc(NC(=O)c3cccc(F)c3)cc2s1	nt	14µM*	nt	?	?
Cc1ccc(C2C(C#N)=C(N)SC(N)=C2C#N)c(C)c1	-41*	7%	4%	-6%	-2%
CCOc1ccc(N=Nc2c(N)[nH][nH]c2=O)cc1	-1	12%	-5%	8%	11%
O=C(NCCCCc1ccccc1)c1nn(-c2ccccc2)nc1CO	nt	0%	nt	-13%	-13%
CC(=O)Oc1ccc(C(=O)Cc2ccc3ccccc3n2)c(O)c1C	1	1%	-5%	1.4µM*	-15%
CCOC(=O)c1c(N)sc2c1CCSC2	1	-14%	?	25µM*	?
CN1CCS/C1=C/C=C1\SC(=S)N(CC(=O)O)C1=O	1	-6%	2%	16µM*	-20%
O=C1NC(=S)S/C1=C/c1ccc(OC(=O)c2ccco2)cc1	2	nt	nt	nt	nt
O=[N+]([O-])c1ccc(N=NNc2ccccc2)cc1	0	2%	2%	8.9µM*	14µM*[quencher]
CNC(=O)c1ccc(-c2sc3nc(N4CCOCC4)c4c(c3c2N)CCCC4)o1	2	20%	?	16µM*	14µM*[quencher]
Cc1cccc(NC(=O)C2CCCN(c3nnc(-n4c(C)ccc4C)s3)C2)c1C (configuration not stated)	nt	-9%	nt	-14%	-6%
O=C(O)c1ccc2cccnc2n1	-39*	-4%	22µM*	-17%	-6%
CCCCN(CC)C(=O)c1nn(C)c2c1CSc1ccccc1-2	nt	?	nt	-7%	14µM*[quencher]
COc1cccc(N=Cc2ccc(O)cc2O)c1	-8	9%	-4%	?	?
Cn1c(=O)c(NC2CCCCC2)c2c3c(cccc31)C(=O)c1ccccc1-2	2	-1%	-6%	-15%	?
